This is an account of results in the supplement of paper PMC10849652.

About 8,800 targets were measured; listed, in parts, are those with a hit and a random draw of the rest. About 0.5% of all pairs of compound and target were hits. Unmarked numbers belong to inactive results.

What all share (test): log2 fold change, soluble protein after heating vs DMSO (PISA); higher = thermal stabilisation; K562 lysate, 10 uM; active = over 0.2 and 3.5 SD of the protein, either way, in both replicates (recomputed)
Compound in one assay: C=CC(=O)N1CCC[C@@H](n2nc(-c3ccc(Oc4ccccc4)cc3)c3c(N)ncnc32)C1 [ibrutinib]
The procedure, abridged: (§1)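 Following dounce homogenisation of K562 pellets in PBS pH 7.4 with 1 mM MgCl2, crude extract at 1 mg/mL protein was incubated for 30 min with 10 μM compound. Aliquots were then heated for 3 min over 48°C-58°C and pooled, NP-40 was added to 0.5% at 4°C, and soluble protein was recovered as the supernatant at 21,000xg for 90 min. Channel-sum-equalised TMTpro 16plex LC-MS/MS quantified this protein. Each value, from duplicates, is a log-two fold change in thermal stability relative to solvent controls.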

Compound in assay [1]: CC(=O)c1cnc2ccc(-c3cc(Cl)c(O)c(Cl)c3)nc2c1N[C@H]1CC[C@H](CN(C)C)CC1
The procedure, abridged: as §1

Compound in a further assay: CC(C)(C)Cn1c(N)nc2ccc(-c3[nH]c(C(C)(C)C)nc3-c3ccc(F)cc3)nc21 [ralimetinib]
The method in brief: as §1

Compound in assay [2]: CC(C)(O)CC(=O)NCCn1ccc2ncnc(Nc3ccc(Oc4cccc(C(F)(F)F)c4)c(Cl)c3)c21
The procedure, abridged: as §1

Compound in assay [3]: CC(C)C1=C2N=C(C=C(N2N=C1)NCC3=CC=CC=C3)NCCCCCCN
The procedure, abridged:
as §1

Compound in assay [4]: CC1=C(C(CC(=O)N1)C2=CC=C(C=C2)C(F)(F)F)C(=O)NC3=C(C=C4C(=C3)C=NN4)F
The method in brief: as §1

Compound in assay [5]: CC1=C(C2=C(C=C1)C(=O)C3=CC=CC=C3N2CCCN)C
The method in brief:
as §1

Compound in assay [6]: CC1=C(C=C(C=C1)NC(=O)C2=CC(=CC=C2)C(C)(C)C#N)NC3=CC4=C(C=C3)N=CN(C4=O)C
The procedure, abridged:
as §1

Compound in assay [7]: CC1=C(C=C(C=C1)NC(=O)C2=CC(=CC=C2)N(C)C)NC(=O)C3=CC=C(C=C3)O
The method in brief:
as §1

Compound in assay [8]: CC1=CC=C(C=C1)SC2=C3C=C(SC3=CN=C2)C(=O)N
The procedure, abridged: as §1

Compound in the next assay: CCCS(=O)(=O)Nc1ccc(F)c(C(=O)c2c[nH]c3ncc(-c4ccc(Cl)cc4)cc23)c1F [vemurafenib]
The method in brief: as §1

Compound in assay [9]: CCCS(=O)(=O)Nc1ccc(F)c(C(=O)c2c[nH]c3ncc(Cl)cc23)c1F
The procedure, abridged:
as §1

Compound in a further assay: CCN(CCCOc1ccc2c(Nc3cc(CC(=O)Nc4cccc(F)c4)[nH]n3)ncnc2c1)CCOP(=O)(O)O [barasertib]
The method in brief: as §1

Compound in assay [10]: CC[C@@H]1C(=O)N(C)c2cnc(Nc3ccc(C(=O)NC4CCN(C)CC4)cc3OC)nc2N1C1CCCC1
The procedure, abridged: as §1

Compound in the next assay: CC[C@@H]1C(=O)N(C)c2cnc(Nc3ccc(C(=O)N[C@H]4CC[C@H](N5CCN(CC6CC6)CC5)CC4)cc3OC)nc2N1C(C)C [volasertib]
The method in brief: as §1

Compound in assay [11]: CCn1c(C(=O)N(C2CC2)C2CC2)cc2c3c(ncn3C)c(Nc3cc(C)n(C)n3)nc21
The method in brief: as §1

Compound in assay [12]: CCn1cc(-c2ccnc3[nH]c(-c4cccc(CN(C)C)c4)cc23)c(-c2ccc(NC(=O)N(C)C)cc2)n1
The method in brief: as §1

Compound in assay [13]: CN1CCC(CNc2ccc3ncc(-c4cccc(OC(F)(F)F)c4)n3n2)CC1
The procedure, abridged: as §1

Compound in the next assay: CN1CCN(CCOc2cc(OC3CCOCC3)c3c(Nc4c(Cl)ccc5c4OCO5)ncnc3c2)CC1 [saracatinib]
The procedure, abridged:
as §1

Compound in another assay: CN1CCN(c2nc(C3=C(c4c[nH]c5ccccc45)C(=O)NC3=O)c3ccccc3n2)CC1 [sotrastaurin]
The procedure, abridged:
as §1

Chain of UniProt O00483 (O00483 whole entry, looked up): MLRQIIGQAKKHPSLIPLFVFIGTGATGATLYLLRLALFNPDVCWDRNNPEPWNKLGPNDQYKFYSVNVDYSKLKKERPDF
Chain of UniProt P40261 (P40261 whole entry, looked up): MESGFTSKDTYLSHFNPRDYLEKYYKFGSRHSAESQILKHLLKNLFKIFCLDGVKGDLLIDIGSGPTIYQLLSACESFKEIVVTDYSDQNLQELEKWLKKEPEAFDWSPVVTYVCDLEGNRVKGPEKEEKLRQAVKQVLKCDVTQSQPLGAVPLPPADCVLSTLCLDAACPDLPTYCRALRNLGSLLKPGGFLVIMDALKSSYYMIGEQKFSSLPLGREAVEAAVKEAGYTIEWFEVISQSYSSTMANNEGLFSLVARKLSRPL
Chain of UniProt Q15843 (Q15843 whole entry, looked up): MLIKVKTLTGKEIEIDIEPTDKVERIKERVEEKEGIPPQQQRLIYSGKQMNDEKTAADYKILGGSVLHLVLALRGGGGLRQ
Chain of UniProt Q15021 (Q15021 whole entry, looked up): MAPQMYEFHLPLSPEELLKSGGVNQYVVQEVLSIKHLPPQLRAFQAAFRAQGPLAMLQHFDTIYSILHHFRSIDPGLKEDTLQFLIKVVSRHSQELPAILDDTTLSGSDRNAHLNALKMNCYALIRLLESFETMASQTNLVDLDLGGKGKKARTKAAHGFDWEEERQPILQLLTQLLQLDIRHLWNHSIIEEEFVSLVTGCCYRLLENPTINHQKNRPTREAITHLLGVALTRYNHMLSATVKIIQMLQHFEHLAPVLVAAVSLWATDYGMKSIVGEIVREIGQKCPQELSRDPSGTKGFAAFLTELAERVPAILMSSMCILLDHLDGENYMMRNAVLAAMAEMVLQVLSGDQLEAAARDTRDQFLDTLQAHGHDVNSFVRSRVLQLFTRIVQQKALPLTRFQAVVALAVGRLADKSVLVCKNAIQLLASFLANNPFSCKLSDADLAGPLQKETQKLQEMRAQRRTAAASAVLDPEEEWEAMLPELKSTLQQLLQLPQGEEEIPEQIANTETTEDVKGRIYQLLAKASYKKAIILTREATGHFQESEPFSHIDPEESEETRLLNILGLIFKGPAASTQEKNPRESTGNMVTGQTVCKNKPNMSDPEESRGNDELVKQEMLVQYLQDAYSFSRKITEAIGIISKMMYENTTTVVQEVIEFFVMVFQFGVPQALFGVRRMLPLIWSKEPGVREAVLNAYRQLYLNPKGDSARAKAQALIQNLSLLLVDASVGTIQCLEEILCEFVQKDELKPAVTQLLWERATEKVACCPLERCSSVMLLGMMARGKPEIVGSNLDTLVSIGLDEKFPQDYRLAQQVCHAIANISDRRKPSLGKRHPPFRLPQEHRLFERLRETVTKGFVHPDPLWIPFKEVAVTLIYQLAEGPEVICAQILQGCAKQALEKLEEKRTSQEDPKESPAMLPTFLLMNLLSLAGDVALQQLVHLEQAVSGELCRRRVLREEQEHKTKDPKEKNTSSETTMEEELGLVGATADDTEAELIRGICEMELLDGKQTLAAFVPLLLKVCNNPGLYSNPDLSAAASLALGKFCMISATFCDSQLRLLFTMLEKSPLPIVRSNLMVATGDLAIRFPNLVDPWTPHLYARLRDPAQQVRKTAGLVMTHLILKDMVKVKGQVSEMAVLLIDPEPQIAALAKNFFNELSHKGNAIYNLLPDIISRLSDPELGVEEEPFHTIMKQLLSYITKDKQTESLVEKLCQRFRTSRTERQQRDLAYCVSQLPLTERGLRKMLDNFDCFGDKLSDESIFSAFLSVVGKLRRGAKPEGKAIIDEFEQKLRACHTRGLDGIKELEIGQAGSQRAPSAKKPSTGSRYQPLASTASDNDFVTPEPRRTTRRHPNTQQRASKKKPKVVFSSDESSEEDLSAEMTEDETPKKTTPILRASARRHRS
Chain of UniProt Q9BPZ3 (Q9BPZ3 whole entry, looked up): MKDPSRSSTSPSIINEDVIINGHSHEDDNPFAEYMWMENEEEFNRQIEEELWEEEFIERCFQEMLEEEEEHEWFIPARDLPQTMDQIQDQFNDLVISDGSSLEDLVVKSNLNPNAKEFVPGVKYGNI

In the case of NEDD8 (UniProt Q15843), the log2 fold change in the assay with ibrutinib was 0.059; in assay [1], -0.013; with ralimetinib it was -0.001; in assay [2], 0; in [3] it was 0.011; in assay [4] it was -0.01. The log2 fold change in [5] was 0.005; in assay [6], 0.077; in assay [7], 0.025; in assay [8] it was -0.029; with vemurafenib, 0.063; in [9], 0.019. Moreover, the log2 fold change with barasertib is 0.113; in assay [10], -0.003; with volasertib, 0.045; in assay [11] it was 0.041; in assay [12], 0.025; in [13] it was -0.107. In addition, the figures for the log2 fold change with saracatinib and with sotrastaurin were 0.02 and 0, respectively.
Take NCAPD2 (UniProt Q15021): the log2 fold change with ibrutinib was -0.019; in assay [1], -0.019; with ralimetinib it was 0.03; in assay [2], -0.012; in assay [3], -0.031; in assay [4], 0.022. Moreover, the log2 fold change in assay [5] is -0.003; in assay [6] it was 0.016; in assay [7] it was 0.036; in assay [8], -0.005; with vemurafenib it was 0.025; in [9] it was 0.014. In addition, the log2 fold change with barasertib is 0.016; in [10] it was -0.027; with volasertib, -0.057; in [11], 0.022; in [12], -0.037; in [13] it was -0.055. Moreover, the log2 fold change in the assay with saracatinib was 0.006; with sotrastaurin it was 0.021.
With NNMT (UniProt P40261), the log2 fold change is -0.026 in the assay with ibrutinib; -0.037 in assay [1]; 0.011 with ralimetinib; -0.019 in assay [2]; -0.05 in assay [3]; -0.053 in assay [4]. The log2 fold change was 0.026 in assay [5]; 0.06 in assay [6]; 0.016 in assay [7]; -0.034 in assay [8]; 0.024 with vemurafenib; -0.036 in [9]. The log2 fold change with barasertib was -0.059; in assay [10], 0.008; with volasertib, 0.056; in assay [11] it was 0.015; in assay [12], -0.062; in assay [13], 0.03. Moreover, the log2 fold change in the assay with saracatinib is -0.043; with sotrastaurin, 0.021.
PAIP2 (UniProt Q9BPZ3): the log2 fold change is 0.145 with ibrutinib; 0.012 in assay [1]; -0.05 with ralimetinib; -0.006 in assay [2]; 0.006 in assay [3]; 0.015 in assay [4]. The log2 fold change in assay [5] is 0.028; in [6] it was 0.01; in assay [7], -0.003; in [8] it was -0.008; in the assay with vemurafenib, 0; in [9] it was -0.013. Moreover, the log2 fold change with barasertib was 0.272 (active); in assay [10] it was 0.039; in the assay with volasertib it was -0.018; in assay [11], 0.02; in assay [12] it was -0.043; in assay [13] it was -0.001. The figures for the log2 fold change in the assay with saracatinib and with sotrastaurin were -0.081 and -0.073, respectively.
On to NDUFA4 (UniProt O00483), for which the log2 fold change is 0.007 with ibrutinib; 0.199 in assay [1]; 0.022 in the assay with ralimetinib; 0.03 in assay [2]; -0.068 in assay [3]; -0.045 in [4]. Also, the log2 fold change in assay [5] was -0.036; in assay [6] it was -0.058; in assay [7], 0.009; in assay [8], -0.199; with vemurafenib, -0.009; in [9], 0.245. The log2 fold change with barasertib was 0.058; in assay [10], 0.011; in the assay with volasertib, 0.122; in [11], 0.085; in [12] it was 0.067; in assay [13], -0.134. The values for the log2 fold change in the assay with saracatinib and in the assay with sotrastaurin were 0.018 and -0.063, respectively.
